# Columns and labels:
# Experiment in all cases: DAPPL (digital affinity profiling via proximity ligation, sequencing); 10 mM Tris-HCl pH 7.5, 50 mM NaCl, 1 mM DTT, 4% glycerol, room temperature, 30 min; GST-TFs on glutathione beads, 16-mer random dsDNA library, 0.1% formaldehyde crosslink after washing; high values mean tight binding
# FLI1 = target: T1, FLI1 (Homo sapiens, UniProt Q01543 1-452); details: protein: recombinant; tags: N-terminal GST; dsDNA, one strand shown
# T1 sequence: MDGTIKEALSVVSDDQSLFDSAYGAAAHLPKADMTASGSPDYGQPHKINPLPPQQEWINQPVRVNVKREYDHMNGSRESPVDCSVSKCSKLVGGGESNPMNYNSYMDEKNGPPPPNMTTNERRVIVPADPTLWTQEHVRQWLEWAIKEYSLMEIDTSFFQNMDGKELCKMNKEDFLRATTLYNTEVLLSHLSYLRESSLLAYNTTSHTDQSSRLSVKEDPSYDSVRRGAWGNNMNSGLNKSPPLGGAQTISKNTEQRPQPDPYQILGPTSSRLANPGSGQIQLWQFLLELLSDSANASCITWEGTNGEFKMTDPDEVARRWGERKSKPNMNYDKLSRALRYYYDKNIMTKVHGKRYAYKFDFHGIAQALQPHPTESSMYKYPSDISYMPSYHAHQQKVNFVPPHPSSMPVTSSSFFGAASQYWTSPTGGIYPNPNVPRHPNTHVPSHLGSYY
# Outline: (§1)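 GST fusions of human transcription factors were expressed in yeast and captured with glutathione beads. Once given DNA barcodes and pooled alongside a tag-only sample, they were incubated for 30 min at room temperature with 200 nmole of a random double-stranded 16-mer DNA library in Tris/NaCl/DTT/glycerol buffer, then washed, crosslinked (0.1% formaldehyde), proximity-ligated, PCR-amplified and sequenced on an Illumina NextSeq500. The binding signal of each hexamer is its read frequency for a factor divided by its frequency for the tag-only sample.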
# ELK1 = target: T2, ELK1 (Homo sapiens, UniProt P19419 1-428); details: protein: recombinant; tags: N-terminal GST; dsDNA, one strand shown
# T2 sequence: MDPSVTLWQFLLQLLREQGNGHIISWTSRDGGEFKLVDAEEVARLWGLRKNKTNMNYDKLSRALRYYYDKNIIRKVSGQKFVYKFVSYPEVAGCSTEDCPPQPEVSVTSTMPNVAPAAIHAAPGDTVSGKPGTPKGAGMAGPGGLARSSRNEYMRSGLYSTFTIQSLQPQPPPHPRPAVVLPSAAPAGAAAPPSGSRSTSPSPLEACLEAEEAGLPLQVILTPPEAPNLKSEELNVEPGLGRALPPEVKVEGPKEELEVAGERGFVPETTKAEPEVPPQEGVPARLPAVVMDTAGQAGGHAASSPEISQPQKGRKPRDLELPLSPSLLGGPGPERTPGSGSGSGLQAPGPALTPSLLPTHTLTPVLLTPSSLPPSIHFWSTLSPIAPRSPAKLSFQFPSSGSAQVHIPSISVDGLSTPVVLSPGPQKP
# Outline: as §1
# GABPA = target: T3, GABPA (Homo sapiens, UniProt Q06546 1-454); details: protein: recombinant; tags: N-terminal GST; dsDNA, one strand shown
# T3 sequence: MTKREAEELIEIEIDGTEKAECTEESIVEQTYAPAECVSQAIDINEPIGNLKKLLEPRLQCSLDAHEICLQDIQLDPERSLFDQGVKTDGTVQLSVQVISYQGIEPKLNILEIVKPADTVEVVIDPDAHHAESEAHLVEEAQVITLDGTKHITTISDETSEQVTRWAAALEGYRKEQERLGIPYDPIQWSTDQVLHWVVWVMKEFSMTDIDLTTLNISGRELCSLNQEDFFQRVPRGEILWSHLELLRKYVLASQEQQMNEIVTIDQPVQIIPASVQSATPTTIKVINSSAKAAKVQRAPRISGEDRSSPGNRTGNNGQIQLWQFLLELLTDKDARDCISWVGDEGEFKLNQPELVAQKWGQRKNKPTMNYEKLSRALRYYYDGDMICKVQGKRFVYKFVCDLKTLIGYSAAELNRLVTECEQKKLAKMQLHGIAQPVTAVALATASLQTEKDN
# Outline: as §1
# ERG = target: T4, ERG (Homo sapiens, UniProt P11308 1-479); details: protein: recombinant; tags: N-terminal GST; dsDNA, one strand shown
# T4 sequence: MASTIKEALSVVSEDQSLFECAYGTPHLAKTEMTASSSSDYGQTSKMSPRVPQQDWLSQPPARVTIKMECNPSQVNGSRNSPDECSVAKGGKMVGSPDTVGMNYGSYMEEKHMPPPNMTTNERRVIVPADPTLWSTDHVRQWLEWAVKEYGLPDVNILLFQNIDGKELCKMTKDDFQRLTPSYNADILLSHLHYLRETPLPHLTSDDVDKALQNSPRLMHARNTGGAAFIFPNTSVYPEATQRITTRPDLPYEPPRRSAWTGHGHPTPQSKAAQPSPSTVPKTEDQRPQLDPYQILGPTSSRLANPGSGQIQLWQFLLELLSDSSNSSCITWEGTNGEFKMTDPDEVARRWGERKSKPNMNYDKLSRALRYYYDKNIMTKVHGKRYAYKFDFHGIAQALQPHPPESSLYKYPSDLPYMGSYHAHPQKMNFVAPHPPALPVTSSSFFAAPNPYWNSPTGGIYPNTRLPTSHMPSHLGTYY
# Outline: as §1
# ELF1 = ELF1 (Homo sapiens, UniProt P32519 1-619); details: protein: recombinant; tags: N-terminal GST; dsDNA, one strand shown
# Chain of ELF1 (P32519 whole entry): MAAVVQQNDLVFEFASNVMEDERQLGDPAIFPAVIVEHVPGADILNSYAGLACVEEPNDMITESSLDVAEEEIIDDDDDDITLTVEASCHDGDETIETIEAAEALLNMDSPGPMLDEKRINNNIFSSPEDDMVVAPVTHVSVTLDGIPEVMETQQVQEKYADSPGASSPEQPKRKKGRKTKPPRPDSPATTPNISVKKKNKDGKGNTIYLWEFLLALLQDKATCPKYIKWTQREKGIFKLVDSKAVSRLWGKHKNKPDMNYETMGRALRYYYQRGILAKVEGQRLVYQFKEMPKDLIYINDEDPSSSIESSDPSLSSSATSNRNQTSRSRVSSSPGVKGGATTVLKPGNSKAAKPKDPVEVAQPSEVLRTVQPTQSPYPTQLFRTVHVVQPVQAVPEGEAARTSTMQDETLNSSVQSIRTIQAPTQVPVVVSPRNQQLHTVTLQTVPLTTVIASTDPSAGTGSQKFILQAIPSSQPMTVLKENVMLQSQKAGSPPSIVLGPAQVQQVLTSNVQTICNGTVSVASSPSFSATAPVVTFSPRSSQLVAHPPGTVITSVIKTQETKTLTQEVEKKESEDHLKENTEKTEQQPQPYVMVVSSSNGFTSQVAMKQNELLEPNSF
# Outline: as §1
# EHF = target: T5, EHF (Homo sapiens, UniProt Q9NZC4 1-300); details: protein: recombinant; tags: N-terminal GST; dsDNA, one strand shown
# T5 sequence: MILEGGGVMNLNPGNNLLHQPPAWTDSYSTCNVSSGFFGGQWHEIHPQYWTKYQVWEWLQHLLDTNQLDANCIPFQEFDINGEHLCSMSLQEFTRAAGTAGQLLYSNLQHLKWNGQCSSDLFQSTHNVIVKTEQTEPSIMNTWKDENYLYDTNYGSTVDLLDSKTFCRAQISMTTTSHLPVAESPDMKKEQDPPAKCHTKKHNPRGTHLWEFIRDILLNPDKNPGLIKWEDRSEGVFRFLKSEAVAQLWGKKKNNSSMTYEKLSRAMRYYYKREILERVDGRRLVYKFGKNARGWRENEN
# Outline: as §1
# SPI1 = SPI1 (Homo sapiens, UniProt P17947 1-270); details: protein: recombinant; tags: N-terminal GST; dsDNA, one strand shown
# Outline: as §1
# SPIB = SPIB (Homo sapiens, UniProt Q01892 1-262); details: protein: recombinant; tags: N-terminal GST; dsDNA, one strand shown
# Chain of SPIB (Q01892 whole entry): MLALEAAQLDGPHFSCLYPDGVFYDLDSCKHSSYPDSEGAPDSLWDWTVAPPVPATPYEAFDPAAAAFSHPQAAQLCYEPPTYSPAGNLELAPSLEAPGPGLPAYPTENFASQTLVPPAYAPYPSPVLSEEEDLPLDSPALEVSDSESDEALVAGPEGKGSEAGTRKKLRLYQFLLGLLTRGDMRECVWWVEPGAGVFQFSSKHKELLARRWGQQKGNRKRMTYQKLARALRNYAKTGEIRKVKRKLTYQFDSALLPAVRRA
# Outline: as §1
# ELK3 = target: T6, ELK3 (Homo sapiens, UniProt P41970 1-407); details: protein: recombinant; tags: N-terminal GST; dsDNA, one strand shown
# T6 sequence: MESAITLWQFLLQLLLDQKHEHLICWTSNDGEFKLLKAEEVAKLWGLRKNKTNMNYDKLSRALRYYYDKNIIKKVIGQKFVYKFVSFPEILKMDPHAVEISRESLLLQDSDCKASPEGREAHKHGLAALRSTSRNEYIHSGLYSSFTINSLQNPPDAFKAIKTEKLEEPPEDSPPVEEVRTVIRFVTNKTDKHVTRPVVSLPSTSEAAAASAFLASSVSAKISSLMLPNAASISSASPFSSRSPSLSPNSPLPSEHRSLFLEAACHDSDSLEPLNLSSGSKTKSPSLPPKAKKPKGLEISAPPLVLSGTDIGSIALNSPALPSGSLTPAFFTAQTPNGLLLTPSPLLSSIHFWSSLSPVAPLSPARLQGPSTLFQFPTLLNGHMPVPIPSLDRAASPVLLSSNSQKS
# Outline: as §1
# FEV = target: T7, FEV (Homo sapiens, UniProt Q99581 1-238); details: protein: recombinant; tags: N-terminal GST; dsDNA, one strand shown
# T7 sequence: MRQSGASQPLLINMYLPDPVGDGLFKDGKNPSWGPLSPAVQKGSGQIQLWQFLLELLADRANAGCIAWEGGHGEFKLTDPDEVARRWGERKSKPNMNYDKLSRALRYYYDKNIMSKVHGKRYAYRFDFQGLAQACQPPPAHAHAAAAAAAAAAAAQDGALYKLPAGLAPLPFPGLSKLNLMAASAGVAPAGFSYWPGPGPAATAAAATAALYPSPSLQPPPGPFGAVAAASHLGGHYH
# Outline: as §1
# ETV5 = ETV5 (Homo sapiens, UniProt P41161 1-510); details: protein: recombinant; tags: N-terminal GST; dsDNA, one strand shown
# Chain of ETV5 (P41161 whole entry): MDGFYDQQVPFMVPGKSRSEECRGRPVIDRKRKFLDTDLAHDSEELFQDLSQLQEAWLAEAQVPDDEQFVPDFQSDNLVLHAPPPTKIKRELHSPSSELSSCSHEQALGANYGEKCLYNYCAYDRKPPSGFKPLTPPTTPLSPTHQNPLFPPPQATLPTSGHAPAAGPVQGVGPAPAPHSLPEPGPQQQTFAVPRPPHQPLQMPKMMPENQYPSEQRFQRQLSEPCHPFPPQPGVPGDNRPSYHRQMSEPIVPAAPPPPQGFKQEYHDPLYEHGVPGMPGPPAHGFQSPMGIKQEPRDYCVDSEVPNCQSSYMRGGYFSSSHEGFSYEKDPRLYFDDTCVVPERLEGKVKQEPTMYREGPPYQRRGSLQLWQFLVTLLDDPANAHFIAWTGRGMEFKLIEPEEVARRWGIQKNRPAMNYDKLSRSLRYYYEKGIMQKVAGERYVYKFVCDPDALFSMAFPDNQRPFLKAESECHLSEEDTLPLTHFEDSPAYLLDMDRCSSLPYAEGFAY
# Outline: as §1
# HSF1 = HSF1 (Homo sapiens, UniProt Q00613 1-529); details: protein: recombinant; tags: N-terminal GST; chain copies: 3; dsDNA, one strand shown
# Chain of HSF1 (Q00613 whole entry): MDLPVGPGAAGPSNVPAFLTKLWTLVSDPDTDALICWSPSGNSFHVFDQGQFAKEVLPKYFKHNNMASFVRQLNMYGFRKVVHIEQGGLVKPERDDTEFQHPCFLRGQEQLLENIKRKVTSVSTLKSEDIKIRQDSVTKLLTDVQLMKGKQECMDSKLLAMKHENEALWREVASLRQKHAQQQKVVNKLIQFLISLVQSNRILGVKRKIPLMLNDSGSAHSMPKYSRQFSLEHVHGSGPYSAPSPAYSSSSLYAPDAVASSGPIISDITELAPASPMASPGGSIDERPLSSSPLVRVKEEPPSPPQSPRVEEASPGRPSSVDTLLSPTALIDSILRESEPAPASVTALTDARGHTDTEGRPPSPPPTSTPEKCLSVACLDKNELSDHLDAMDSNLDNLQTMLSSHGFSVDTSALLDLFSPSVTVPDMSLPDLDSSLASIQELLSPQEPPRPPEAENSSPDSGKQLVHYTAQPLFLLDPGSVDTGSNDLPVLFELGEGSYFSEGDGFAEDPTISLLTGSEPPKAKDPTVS
# Outline: as §1
# SPIC = target: T8, SPIC (Homo sapiens, UniProt Q8N5J4 1-248); details: protein: recombinant; tags: N-terminal GST; dsDNA, one strand shown
# T8 sequence: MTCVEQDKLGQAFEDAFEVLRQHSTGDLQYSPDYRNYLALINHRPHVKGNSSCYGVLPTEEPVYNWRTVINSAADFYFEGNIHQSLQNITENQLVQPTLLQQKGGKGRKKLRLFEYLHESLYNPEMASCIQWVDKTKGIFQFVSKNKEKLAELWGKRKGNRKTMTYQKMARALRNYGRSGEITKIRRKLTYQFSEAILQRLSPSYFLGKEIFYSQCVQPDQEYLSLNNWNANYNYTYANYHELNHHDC
# Outline: as §1
# ELF4 = ELF4 (Homo sapiens, UniProt Q99607 1-663); details: protein: recombinant; tags: N-terminal GST; dsDNA, one strand shown
# Chain of ELF4 (Q99607 whole entry): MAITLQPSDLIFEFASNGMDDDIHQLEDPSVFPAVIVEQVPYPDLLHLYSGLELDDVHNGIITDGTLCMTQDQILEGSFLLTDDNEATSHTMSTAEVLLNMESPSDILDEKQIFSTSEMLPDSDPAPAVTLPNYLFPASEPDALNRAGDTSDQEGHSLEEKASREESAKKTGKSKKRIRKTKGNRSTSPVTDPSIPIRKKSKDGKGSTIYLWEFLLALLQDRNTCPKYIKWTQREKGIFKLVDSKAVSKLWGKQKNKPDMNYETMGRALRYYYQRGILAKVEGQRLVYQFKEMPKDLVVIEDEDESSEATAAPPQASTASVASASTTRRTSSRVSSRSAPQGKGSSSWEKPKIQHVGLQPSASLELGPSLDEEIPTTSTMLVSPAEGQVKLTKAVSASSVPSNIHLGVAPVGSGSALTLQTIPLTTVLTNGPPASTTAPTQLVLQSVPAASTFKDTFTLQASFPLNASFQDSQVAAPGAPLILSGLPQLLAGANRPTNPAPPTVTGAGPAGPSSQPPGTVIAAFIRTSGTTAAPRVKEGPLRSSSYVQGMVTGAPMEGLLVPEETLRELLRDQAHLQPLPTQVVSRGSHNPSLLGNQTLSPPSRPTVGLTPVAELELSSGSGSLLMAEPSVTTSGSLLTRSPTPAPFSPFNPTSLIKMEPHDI
# Outline: as §1
# ELK4 = target: T9, ELK4 (Homo sapiens, UniProt P28324-2 1-405); details: protein: recombinant; tags: N-terminal GST; dsDNA, one strand shown
# T9 sequence: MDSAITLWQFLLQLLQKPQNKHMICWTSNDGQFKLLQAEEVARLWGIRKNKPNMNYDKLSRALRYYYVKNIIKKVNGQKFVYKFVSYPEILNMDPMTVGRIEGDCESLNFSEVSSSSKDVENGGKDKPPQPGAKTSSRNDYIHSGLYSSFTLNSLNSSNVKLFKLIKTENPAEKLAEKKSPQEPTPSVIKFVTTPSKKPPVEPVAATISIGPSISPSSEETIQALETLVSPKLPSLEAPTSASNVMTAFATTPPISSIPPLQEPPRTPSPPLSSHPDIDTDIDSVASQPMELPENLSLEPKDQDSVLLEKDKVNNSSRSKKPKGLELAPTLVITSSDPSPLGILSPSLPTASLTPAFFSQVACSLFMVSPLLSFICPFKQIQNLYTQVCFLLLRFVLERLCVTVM
# Outline: as §1
# ETV2 = target: T10, ETV2 (Homo sapiens, UniProt O00321 1-342); details: protein: recombinant; tags: N-terminal GST; dsDNA, one strand shown
# T10 sequence: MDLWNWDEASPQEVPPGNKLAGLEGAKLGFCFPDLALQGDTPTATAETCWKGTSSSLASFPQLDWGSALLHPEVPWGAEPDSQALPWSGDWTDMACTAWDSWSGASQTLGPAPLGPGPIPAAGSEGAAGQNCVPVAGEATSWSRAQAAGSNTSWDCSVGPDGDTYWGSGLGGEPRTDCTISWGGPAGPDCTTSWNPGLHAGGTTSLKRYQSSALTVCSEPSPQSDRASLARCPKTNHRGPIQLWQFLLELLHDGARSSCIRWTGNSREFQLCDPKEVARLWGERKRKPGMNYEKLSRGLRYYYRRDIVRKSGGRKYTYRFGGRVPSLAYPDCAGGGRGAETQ
# Outline: as §1
# ELF3 = target: T11, ELF3 (Homo sapiens, UniProt P78545 1-371); details: protein: recombinant; tags: N-terminal GST; dsDNA, one strand shown
# T11 sequence: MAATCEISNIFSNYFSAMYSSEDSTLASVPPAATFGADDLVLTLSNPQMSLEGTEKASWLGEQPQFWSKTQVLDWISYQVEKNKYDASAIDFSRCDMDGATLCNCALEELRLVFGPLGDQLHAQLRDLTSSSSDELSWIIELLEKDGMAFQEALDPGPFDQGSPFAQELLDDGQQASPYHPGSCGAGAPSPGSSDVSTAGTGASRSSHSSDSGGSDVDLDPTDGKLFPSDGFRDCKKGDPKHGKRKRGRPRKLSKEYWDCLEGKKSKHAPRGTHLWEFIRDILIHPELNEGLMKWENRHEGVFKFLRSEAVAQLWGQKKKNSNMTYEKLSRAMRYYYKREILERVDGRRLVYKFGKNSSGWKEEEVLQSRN
# Outline: as §1
# CRX = CRX (Homo sapiens, UniProt O43186 1-299); details: protein: recombinant; tags: N-terminal GST; dsDNA, one strand shown
# Chain of CRX (O43186 whole entry): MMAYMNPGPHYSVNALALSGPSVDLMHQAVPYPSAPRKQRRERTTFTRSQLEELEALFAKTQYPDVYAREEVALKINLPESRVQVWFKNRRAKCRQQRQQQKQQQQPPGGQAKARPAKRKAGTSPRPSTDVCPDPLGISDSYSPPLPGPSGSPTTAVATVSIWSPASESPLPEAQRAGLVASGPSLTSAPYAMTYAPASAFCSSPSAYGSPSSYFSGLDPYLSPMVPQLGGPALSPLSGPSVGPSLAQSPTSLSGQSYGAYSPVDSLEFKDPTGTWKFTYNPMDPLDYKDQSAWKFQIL
# Outline: as §1
# ETV1 = ETV1 (Homo sapiens, UniProt P50549 1-477); details: protein: recombinant; tags: N-terminal GST; dsDNA, one strand shown
# Chain of ETV1 (P50549 whole entry): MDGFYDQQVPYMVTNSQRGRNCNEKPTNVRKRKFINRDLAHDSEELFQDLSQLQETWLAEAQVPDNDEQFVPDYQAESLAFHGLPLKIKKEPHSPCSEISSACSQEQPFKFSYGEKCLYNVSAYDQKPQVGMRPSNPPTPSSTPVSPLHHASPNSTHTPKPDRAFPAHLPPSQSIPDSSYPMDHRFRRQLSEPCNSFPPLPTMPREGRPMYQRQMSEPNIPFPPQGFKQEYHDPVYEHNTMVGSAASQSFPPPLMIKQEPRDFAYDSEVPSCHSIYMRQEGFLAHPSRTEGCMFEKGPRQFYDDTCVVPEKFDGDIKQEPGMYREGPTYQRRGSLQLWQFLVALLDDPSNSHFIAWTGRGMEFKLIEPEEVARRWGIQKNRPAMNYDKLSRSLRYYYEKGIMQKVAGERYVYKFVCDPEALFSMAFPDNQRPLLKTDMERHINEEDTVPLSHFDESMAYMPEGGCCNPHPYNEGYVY
# Outline: as §1
sequence,measurement,setting,value
CCCTCC,binding signal,FLI1,"1.37 fold enrichment (6-mer frequency, TF over GST control)"
same,binding signal,ELK1,"1.54 fold enrichment (6-mer frequency, TF over GST control)"
same,binding signal,GABPA,"1.5 fold enrichment (6-mer frequency, TF over GST control)"
same,binding signal,ERG,"1.41 fold enrichment (6-mer frequency, TF over GST control)"
same,binding signal,ELF1,"1.49 fold enrichment (6-mer frequency, TF over GST control)"
same,binding signal,EHF,"1.37 fold enrichment (6-mer frequency, TF over GST control)"
same,binding signal,SPI1,"1.35 fold enrichment (6-mer frequency, TF over GST control)"
same,binding signal,SPIB,"1.39 fold enrichment (6-mer frequency, TF over GST control)"
same,binding signal,ELK3,"1.37 fold enrichment (6-mer frequency, TF over GST control)"
same,binding signal,FEV,"1.51 fold enrichment (6-mer frequency, TF over GST control)"
same,binding signal,ETV5,"1.48 fold enrichment (6-mer frequency, TF over GST control)"
same,binding signal,HSF1,"1.22 fold enrichment (6-mer frequency, TF over GST control)"
same,binding signal,SPIC,"1.73 fold enrichment (6-mer frequency, TF over GST control)"
same,binding signal,ELF4,"1.58 fold enrichment (6-mer frequency, TF over GST control)"
same,binding signal,ELK4,"1.38 fold enrichment (6-mer frequency, TF over GST control)"
same,binding signal,ETV2,"1.32 fold enrichment (6-mer frequency, TF over GST control)"
same,binding signal,ELF3,"1.27 fold enrichment (6-mer frequency, TF over GST control)"
same,binding signal,CRX,"1.19 fold enrichment (6-mer frequency, TF over GST control)"
same,binding signal,ETV1,"1.45 fold enrichment (6-mer frequency, TF over GST control)"

# From article PMC7862700, “An all-to-all approach to the identification of sequence-specific readers for epigenetic DNA modifications on cytosine”
